High-throughput results deposited in PubChem BioAssay by National Center for Advancing Translational Sciences (NCATS).
Sampled rows, rich in hits. Any-hit rate of the full collection: about 5.9%.
TGFb inhibitor = qHTS for Inhibitors of TGF-b; HepG2 CAGA-GFP TGF-b/SMAD3 reporter, GFP fluorescence, 18 h; TGF-beta stimulated, 500 pg/mL final; AID 588855, 2011; Potency, µM (series often up to 46.1 µM), hits mostly inhibitors; 410,000 tested, 1.2% active; also: nearly all actives have a fitted effect of over 65% in size
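First, reporter cells (HEPG2 CAGA-GFP) rested 2 h at 37 degrees C. Next, compounds were pinned in and TGF-beta added to 500 pg/mL final. After 18 h, GFP was imaged per cell and summed per well.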
S2 tox = Viability Counterscreen for Primary qHTS for Inhibitors of ATXN expression; S2 cells (HEK-293 line with an ATXN2-luciferase reporter) viability, CellTiter-Fluor protease fluorescence, 24 h; Potency, µM (doses to about 56.7 µM), hits mostly cytotoxic; 400,000 tested, 0.49% active; AID 651635, 2014; also: nearly all actives have a fitted effect of over 40% in size
KB-V1 cytotox = qHTS assay for MDR1-selective chemotherapeutics: Primary screen using the drug-selected MDR subline cells KB-V1 | KB-V1 MDR cells viability, CellTiter-Glo, 72 h | Potency, µM (top dose mostly 46.1 µM), usual class: cytotoxic | 400,000 tested, 3.4% active; also: nearly all actives have a fitted effect of over 60% in size
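Readout: CellTiter-Glo luminescence, 10 min after addition. Cells: KB-V1 MDR subline, 72 h at 37 degrees C with compound. Analysis: corrected, normalized data fitted to concentration-effect curves.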
HepG2 tox = qHTS for Inhibitors of TGF-b: Cytotox Counterscreen. HepG2 CAGA-GFP viability, ATP luminescence, 18 h. Potency, µM (doses to about 46.1 µM), actives largely listed as cytotoxic. 410,000 tested, 0.76% active. AID 588856, 2011
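CellTiter-Glo luminescence gave cytotoxicity after 18 hours at 37 degrees C. The cells were HepG2 CAGA-GFP in 1% FBS DMEM, stimulated with 500 pg/mL TGF-beta after compound addition. %Activity was normalised to no-cell wells (complete cell-killing) and DMSO (no toxicity), and curves were fitted and classified.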
KB-3-1 cytotox = qHTS assay for MDR1-selective chemotherapeutics: Primary screen using the parental adenocarcinoma cell KB-3-1; KB-3-1 viability, CellTiter-Glo ATP luminescence, 72 h; Potency, µM (doses to about 46.1 µM), most hits filed as cytotoxic; 400,000 tested, 1.4% active; AID 1347075, 2019; also: nearly all actives have a fitted effect of over 60% in size
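Using CellTiter-Glo luminescence, growth of non-resistant KB-3-1 adenocarcinoma cells is assessed 72 h after pin-tool compound addition at 37 °C. Normalized responses across the concentration series yield fitted curves.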
ATXN2 expr inh = Primary qHTS for Inhibitors of ATXN expression. HEK-293 ATXN2-luciferase reporter, luminescence, 24 h. Potency, µM (doses to about 57 µM), hits mostly inhibitors. 360,000 tested, 0.72% active. AID 1745845, 2022; also: nearly all actives have a fitted effect of over 55% in size
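qHTS (up to 57 uM final) was run with 24 h compound exposure of reporter cells at 37 °C. Each well was multiplexed: SteadyGlo luminescence measured ATXN2-luciferase expression after a fluorogenic Gly-Phe-AFC viability readout (25 uM final).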
Hits are given with their value; [ ] = another dose, or the depositor's remark. Calls follow the shape of the dose curve; as a rule, active = well fitted curve in the direction sought with a large enough effect; inconclusive = small, poorly fitted or top-dose-only effect, or another doubt; inactive = no such curve, though single readings can be large; an effect the other way counts as inactive or inconclusive.

How did CC(C)c1c(C(=O)Nc2ccccc2)c(-c2ccccc2)c(-c2ccc(F)cc2)n1CC[C@H](O)C[C@@H](O)CC(=O)O do in these assays?
ATXN2 expr inh: inactive

What do the screens show for `CCN(CC)c1ccc(/C=C(\C#N)c2ccccn2)cc1`?
TGFb inhibitor: inactive; KB-V1 cytotox: inconclusive; HepG2 tox: inactive; KB-3-1 cytotox: inconclusive; ATXN2 expr inh: inactive[11.3 µM]

Results for O=C(c1ccccc1C(=O)N1CCN(c2ccc(F)cc2)CC1)N1CCN(c2ccc(F)cc2)CC1 ?
TGFb inhibitor: inconclusive; S2 tox: inactive; KB-V1 cytotox: 9.2µM; HepG2 tox: inactive; KB-3-1 cytotox: inactive; ATXN2 expr inh: inactive

How did COc1ccc(-c2[nH]c(-c3ccc(C)cc3)nc2SCC(=O)Nc2nccs2)cc1 do in these assays?
TGFb inhibitor: inactive; S2 tox: inactive; KB-V1 cytotox: 23µM; HepG2 tox: inactive; KB-3-1 cytotox: inconclusive; ATXN2 expr inh: inactive

How did Cc1ccc(/C=N/NC(=O)c2cc(-c3ccccc3)nc3ccccc23)o1 do in these assays?
TGFb inhibitor: inactive; S2 tox: inactive; KB-V1 cytotox: inactive; HepG2 tox: inactive; KB-3-1 cytotox: inactive; ATXN2 expr inh: inactive

How did O=c1cc(-c2ccc(O)c(O)c2)oc2ccc3ccccc3c12 do in these assays?
TGFb inhibitor: inactive; S2 tox: inactive; KB-V1 cytotox: 18µM; HepG2 tox: inactive; KB-3-1 cytotox: inactive; ATXN2 expr inh: inconclusive

Results for C=CC(=O)N=c1sc2ccccc2n1-c1ccccc1 ?
TGFb inhibitor: 10µM; KB-V1 cytotox: 7.3µM; HepG2 tox: 4.5µM; KB-3-1 cytotox: 15µM; ATXN2 expr inh: inactive[11.3 µM]

How did COc1ccc2c(c1)[nH]c1c(=O)n(Cc3ccco3)cnc12 do in these assays?
TGFb inhibitor: inactive; S2 tox: inconclusive; KB-V1 cytotox: 15µM; HepG2 tox: inactive; KB-3-1 cytotox: inconclusive; ATXN2 expr inh: inactive

Results for CN(C)CCNC(=O)c1ccc(-n2c(-c3ccccc3)cc3c2CCCC3)cc1 ?
TGFb inhibitor: inconclusive; HepG2 tox: 18µM

What do the screens show for `CCCN(CCC)C(=O)c1ccccc1C(=O)N(CCC)CCC`?
TGFb inhibitor: inactive; S2 tox: inconclusive; KB-V1 cytotox: 8.2µM; HepG2 tox: inactive; KB-3-1 cytotox: inactive; ATXN2 expr inh: inactive

Results for CCn1c(=O)cc(SCC(=O)Nc2cc(Cl)ccc2OC)c2ccccc21 ?
TGFb inhibitor: inconclusive; S2 tox: inconclusive; KB-V1 cytotox: inactive; HepG2 tox: inactive; KB-3-1 cytotox: inactive; ATXN2 expr inh: inconclusive

Results for Cc1ccc2cc(CN(Cc3ccco3)C(=O)c3cccs3)c(=O)[nH]c2c1 ?
TGFb inhibitor: inactive; S2 tox: inconclusive; KB-V1 cytotox: 5.17µM; HepG2 tox: inactive; KB-3-1 cytotox: inconclusive; ATXN2 expr inh: inactive

What do the screens show for `CC1=CC(C)(C)Nc2ccc(OC(=O)CN3C(=O)CCC3=O)cc21`?
TGFb inhibitor: inactive; S2 tox: inactive; KB-V1 cytotox: inconclusive; HepG2 tox: 15.8µM; KB-3-1 cytotox: inactive; ATXN2 expr inh: inconclusive

Results for CCc1ccc(NC(=O)Nc2nnc(N(C)C3CCCCC3)s2)cc1 ?
TGFb inhibitor: inactive; S2 tox: inactive; KB-V1 cytotox: inactive; HepG2 tox: inactive; KB-3-1 cytotox: inactive; ATXN2 expr inh: inactive

How did NCC(=O)c1c[nH]c2ccccc12 do in these assays?
TGFb inhibitor: inactive; KB-V1 cytotox: inactive; HepG2 tox: inactive; KB-3-1 cytotox: inactive

Results for COc1ccc2[nH]c(-c3cccc(F)c3)cc(=O)c2c1 ?
TGFb inhibitor: inconclusive; S2 tox: inactive; KB-V1 cytotox: inconclusive; HepG2 tox: inactive; KB-3-1 cytotox: 0.411µM; ATXN2 expr inh: inactive

How did CC(=O)Nc1ccc(S(=O)(=O)NCCc2csc3nc(-c4cccc(C)c4)nn23)cc1 do in these assays?
TGFb inhibitor: inconclusive; HepG2 tox: inactive

What do the screens show for `Cc1ccc(-c2csc3ncnc(SCC(N)=O)c23)cc1`?
TGFb inhibitor: inactive; S2 tox: inactive; KB-V1 cytotox: inconclusive; HepG2 tox: inactive; KB-3-1 cytotox: inactive

How did COc1ccc(C(=O)OC2=C(C(=O)c3ccccc3)N(C)S(=O)(=O)c3ccccc32)cc1OC do in these assays?
TGFb inhibitor: inactive; S2 tox: inactive; KB-V1 cytotox: inactive; HepG2 tox: inactive; KB-3-1 cytotox: inactive; ATXN2 expr inh: inactive

Results for O=S(=O)(NCC(c1ccco1)N1CCN(c2ccccc2)CC1)c1ccc(F)cc1 (stereo not given) ?
TGFb inhibitor: inactive; S2 tox: inactive; KB-V1 cytotox: 23µM; HepG2 tox: inactive; KB-3-1 cytotox: inactive; ATXN2 expr inh: inactive

What do the screens show for `COc1cc(NC(=O)c2cnc(NCc3ccccc3)nc2C)cc(OC)c1OC`?
TGFb inhibitor: inactive; S2 tox: inactive; KB-V1 cytotox: 10µM; HepG2 tox: inactive; KB-3-1 cytotox: inconclusive; ATXN2 expr inh: inactive

Results for Cc1cnccc1CN(C)Cc1nc(Cc2ccccc2Cl)no1 ?
TGFb inhibitor: inactive; S2 tox: inactive; KB-V1 cytotox: 9.2µM; HepG2 tox: inactive; KB-3-1 cytotox: 21µM; ATXN2 expr inh: inactive

How did O=C(CCN1CCN(c2ccccc2F)CC1)Nc1ccc(F)cc1 do in these assays?
TGFb inhibitor: inactive; S2 tox: inactive; KB-V1 cytotox: inactive; HepG2 tox: inactive; KB-3-1 cytotox: inactive

What do the screens show for `CCc1nc2ccc(C(=O)N3CCN(c4ccccc4)CC3)cn2c1N(C)CCC(C)C`?
TGFb inhibitor: 12.6µM; S2 tox: inactive; KB-V1 cytotox: 23.1µM; HepG2 tox: inactive; KB-3-1 cytotox: inconclusive; ATXN2 expr inh: inactive

What do the screens show for `COc1cccc(C(=O)Nc2cccc(OCc3cc(=O)n4cc(C)ccc4n3)c2)c1`?
TGFb inhibitor: inactive; KB-V1 cytotox: inactive; HepG2 tox: inactive; KB-3-1 cytotox: inactive

How did O=C1c2ccccc2NC(c2cccc(Cl)c2)N1N=C1CCCCCC1 (stereo not given) do in these assays?
TGFb inhibitor: inactive; S2 tox: inactive; KB-V1 cytotox: 26µM; HepG2 tox: inactive; KB-3-1 cytotox: inconclusive; ATXN2 expr inh: inactive

What do the screens show for `Cc1ccccc1CNCCCSc1nnnn1-c1ccccc1`?
TGFb inhibitor: inactive; S2 tox: inactive; KB-V1 cytotox: inactive; HepG2 tox: inactive; KB-3-1 cytotox: inactive; ATXN2 expr inh: inactive

Results for O=C(NNC(=O)c1cccc(Cl)c1)NNC(=O)c1cccc(Cl)c1 ?
TGFb inhibitor: inactive; S2 tox: inactive; KB-V1 cytotox: inactive; HepG2 tox: inactive; KB-3-1 cytotox: inactive; ATXN2 expr inh: inactive
